# According to PubChem BioAssay AID1159580 (chemical genetic matrix, 2015):
# Hit rate of the full screen: of about 5,500 compounds, about 2,000 (36%) were called active. Roughly 18% stayed inconclusive and do not appear here. Some of the results follow. Unmarked numbers belong to inactive results. No stated cut-off is given here; in the data, active means normalized growth mostly below about 0.91 (no sharp cut-off); inconclusive means no clear call, values can overlap the other calls; inactive means mostly above about 0.92.
# Test: chemical genetic growth profiling, strain panel (AID 1159580);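 further: tested at 20 µM; growth read once vehicle control cultures reached saturation at 30 °C; 1 = growth at the plate median or of vehicle wells; lower values mean less growth of the strain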
# Conditions: S. cerevisiae deletion strains, growth OD
compound,measurement,setting,value
O=C(OC1Cc2c(O)cc(O)cc2OC1c1cc(=O)c(O)c2c(O)c(O)cc(C3Oc4cc(O)cc(O)c4CC3O)c2c1)c1cc(O)c(O)c(O)c1 (stereo unspecified),normalized growth,"locus YAL013W, strain DEP1, hits give low values",0.132 (active)
same,normalized growth,"locus YAL021C, strain ccr4, hits give low values",0.794 (active)
same,normalized growth,"locus YAL026C, strain drs2, hits give low values",0.856 (active)
same,normalized growth,"locus YAL030W, strain snc1, hits give low values",0.971
same,normalized growth,"locus YBL061C, strain skt5, hits give low values",0.932
same,normalized growth,"locus YBR009C, strain hhf1, hits give low values",0.901 (active)
same,normalized growth,"locus YBR021W, strain FUR4, hits give low values",1.05
same,normalized growth,"locus YBR023C, strain chs3, hits give low values",0.87 (active)
same,normalized growth,"locus YBR171W, strain sec66, hits give low values",0.972
same,normalized growth,"locus YBR229C, strain ROT2, hits give low values",0.766 (active)
same,normalized growth,"locus YBR231C, strain swc5, hits give low values",0.819 (active)
same,normalized growth,"locus YBR279W, strain paf1, hits give low values",0.942
same,normalized growth,"locus YCL011C, strain gbp2, hits give low values",0.948
same,normalized growth,"locus YCL016C, strain dcc1, hits give low values",0.976
same,normalized growth,"locus YCL029C, strain bik1, hits give low values",0.816 (active)
same,normalized growth,"locus YCL061C, strain MRC1, hits give low values",0.942
same,normalized growth,"locus YCL069W, strain vba3, hits give low values",0.986
same,normalized growth,"locus YCR088W, strain abp1, hits give low values",1
same,normalized growth,"locus YDL005C, strain med2, hits give low values",0.996
same,normalized growth,"locus YDL035C, strain GPR1, hits give low values",0.158 (active)
same,normalized growth,"locus YDL040C, strain nat1, hits give low values",1
same,normalized growth,"locus YDL074C, strain BRE1, hits give low values",0.286 (active)
same,normalized growth,"locus YDL101C, strain DUN1, hits give low values",0.194 (active)
same,normalized growth,"locus YDL185W, strain tfp1, hits give low values",0.92
same,normalized growth,"locus YDL192W, strain arf1, hits give low values",0.747 (active)
same,normalized growth,"locus YDR001C, strain nth1, hits give low values",0.992
same,normalized growth,"locus YDR069C, strain doa4, hits give low values",0.71 (active)
same,normalized growth,"locus YDR101C, strain arx1, hits give low values",0.91 (active)
same,normalized growth,"locus YDR137W, strain rgp1, hits give low values",0.844 (active)
same,normalized growth,"locus YDR150W, strain NUM1, hits give low values",0.651 (active)
same,normalized growth,"locus YDR159W, strain sac3, hits give low values",1.06
same,normalized growth,"locus YDR162C, strain NBP2, hits give low values",0.0937 (active)
same,normalized growth,"locus YDR195W, strain ref2",1.03
same,normalized growth,"locus YDR297W, strain sur2, hits give low values",0.966
same,normalized growth,"locus YDR318W, strain mcm21, hits give low values",0.828 (active)
same,normalized growth,"locus YDR334W, strain swr1, hits give low values",0.873 (active)
same,normalized growth,"locus YDR335W, strain msn5, hits give low values",0.938
same,normalized growth,"locus YDR388W, hits give low values",0.888 (active)
same,normalized growth,"locus YDR392W, strain spt3, hits give low values",0.939
same,normalized growth,"locus YDR502C, strain sam2, hits give low values",0.645 (active)
same,normalized growth,"locus YEL003W, strain gim4, hits give low values",0.946
same,normalized growth,"locus YEL037C, strain rad23, hits give low values",0.946
same,normalized growth,"locus YEL061C, strain CIN8 (second series), hits give low values",0.992
same,normalized growth,"locus YEL061C, strain CIN8, hits give low values",0.417 (active)
same,normalized growth,"locus YER015W, strain faa2, hits give low values",0.93
same,normalized growth,"locus YER016W, strain bim1, hits give low values",0.968
same,normalized growth,"locus YER110C, hits give low values",1.01
same,normalized growth,"locus YER111C, strain swi4, hits give low values",0.885 (active)
same,normalized growth,"locus YER155C, strain BEM2 (second series), hits give low values",0.927
same,normalized growth,"locus YER155C, strain BEM2, hits give low values",0.982
same,normalized growth,"locus YER167W, strain BCK2, hits give low values",0.585 (active)
same,normalized growth,"locus YFR010W, strain ubp6, hits give low values",0.862 (active)
same,normalized growth,"locus YGL078C, strain dbp3, hits give low values",1
same,normalized growth,"locus YGL086W, strain mad1, hits give low values",0.795 (active)
same,normalized growth,"locus YGL167C, strain pmr1, hits give low values",0.969
same,normalized growth,"locus YGL173C, strain kem1, hits give low values",0.81 (active)
same,normalized growth,"locus YGL227W, strain vid30, hits give low values",1
same,normalized growth,"locus YGL240W, strain doc1, hits give low values",1
same,normalized growth,"locus YGL248W, strain PDE1, hits give low values",0.345 (active)
same,normalized growth,"locus YGL253W, strain hxk2, hits give low values",0.887 (active)
same,normalized growth,"locus YGR078C, strain PAC10, hits give low values",0.704 (active)
same,normalized growth,"locus YGR135W, strain pre9, hits give low values",0.67 (active)
same,normalized growth,"locus YGR229C, strain SMI1, hits give low values",0.0876 (active)
same,normalized growth,"locus YGR252W, strain gcn5, hits give low values",0.56 (active)
same,normalized growth,"locus YHR013C, strain ard1, hits give low values",0.805 (active)
same,normalized growth,"locus YHR027C, strain rpn1, hits give low values",0.812 (active)
same,normalized growth,"locus YHR030C, strain SLT2, hits give low values",0.59 (active)
same,normalized growth,"locus YHR079C, strain IRE1 (second series), hits give low values",0.864 (active)
same,normalized growth,"locus YHR094C, strain hxt1, hits give low values",0.982
same,normalized growth,"locus YHR129C, strain ARP1, hits give low values",0.536 (active)
same,normalized growth,"locus YHR142W, strain chs7, hits give low values",0.841 (active)
same,normalized growth,"locus YHR200W, strain rpn10, hits give low values",0.794 (active)
same,normalized growth,"locus YIL066C, strain RNR3, hits give low values",0.0947 (active)
same,normalized growth,"locus YIL073C, strain SPO22, hits give low values",0.159 (active)
same,normalized growth,"locus YIL125W, strain kgd1, hits give low values",0.995
same,normalized growth,"locus YIR030C, strain dcg1, hits give low values",0.956
same,normalized growth,"locus YJL092W, strain hpr5, hits give low values",0.992
same,normalized growth,"locus YJL095W, strain BCK1 (second series), hits give low values",0.96
same,normalized growth,"locus YJL095W, strain BCK1, hits give low values",0.154 (active)
same,normalized growth,"locus YJL115W, strain asf1, hits give low values",0.986
same,normalized growth,"locus YJL129C, strain trk1, hits give low values",1.04
same,normalized growth,"locus YJL134W, strain LCB3, hits give low values",0.732 (active)
same,normalized growth,"locus YJL154C, strain vps35, hits give low values",1
same,normalized growth,"locus YJL164C, strain tpk1, hits give low values",0.868 (active)
same,normalized growth,"locus YJL166W, strain qcr8, hits give low values",0.883 (active)
same,normalized growth,"locus YJL168C, strain set2, hits give low values",0.954
